Measured values reported in PubChem BioAssay (EPA / NIEHS).
Where “and” joins values, the source holds several entries; their conditions need not be identical. Equal values may be shown once. Inconclusive results are not listed. Some compounds were tested as several samples or in several runs, with calls that do not always agree. Calls of active or inactive are those of the source. The calls were made as follows, unless noted: active = hit-call score of the fitted dose curve at least 0.9, where 1 is the maximum; inactive = score below 0.9.

Assays:
[1] = CCTE_Mundy_HCI_Cortical_Synap_Neur_Matur_BPCount: CCTE's Synaptogenesis and Neurite Maturation Assay in rat cortical cells for Branch Point Count, Mundy Lab (AID 2284211)
Method in brief: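 Rat primary cortical cultures, AraC added DIV 5; chemicals dosed DIV 7 through DIV 12. Fixed cells stained for MAP2, synaptophysin and Hoechst; neurite branch points counted by automated high-content imaging, fitted relative to DMSO.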

[2] = CCTE_Mundy_HCI_Cortical_NOG_NeuriteCount: CCTE's Neurite Outgrowth Assay in rat cortical cells for Neurite Count, Mundy Lab (AID 2284212);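 also: cells fixed about two days after chemical exposure began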
Method in brief: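 Neurite number per cell from high-content imaging of betaIII-tubulin immunostaining, with Hoechst nuclear counterstain.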

[3] = CCTE_Mundy_HCI_Cortical_NOG_NeuriteLength: CCTE's Neurite Outgrowth Assay in rat cortical cells for Neurite Length, Mundy Lab (AID 2284213);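 also: neurites imaged about 48 to 50 h after chemical exposure began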
Method in brief: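 Neurite length was read by high-content imaging of βIII-tubulin-labelled neurites in rat primary cortical cultures. Activity was fitted relative to DMSO.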

[4] = CCTE_Mundy_HCI_Cortical_Synap_Neur_Matur_NeuriteLength: CCTE's Synaptogenesis and Neurite Maturation Assay in rat cortical cells for Neurite Length, Mundy Lab (AID 2284214)
Method in brief: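 Rat cortical neurons, AraC at DIV 5; compound + media change DIV 7, end DIV 12 (288.33 h). Fix, MAP2/synaptophysin/Hoechst immunostain, automated HCI of neurite length vs DMSO.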

[5] = CCTE_Mundy_HCI_Cortical_Synap_Neur_Matur_SynapseCount: CCTE's Synaptogenesis and Neurite Maturation Assay in rat cortical cells for Synapse Count, Mundy Lab (AID 2284218)
Method in brief: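 Primary rat cortical culture; AraC DIV 5 to arrest glia; compound + media change DIV 7; terminated DIV 12. PFA/Hoechst fix, anti-MAP2 + anti-synaptophysin immunostain; HCI synapse count/neuron; DMSO = baseline.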

[6] = CCTE_Mundy_HCI_Cortical_Synap_Neur_Matur_NeuriteCount: CCTE's Synaptogenesis and Neurite Maturation Assay in rat cortical cells for Neurite Count, Mundy Lab (AID 2284222)
Method in brief: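 In this multiplexed morphology readout, rat primary cortical neurons are fixed at DIV 12 following dosing at DIV 7 and stained for MAP2, synaptophysin and nuclei. High-content image analysis yields neurite count.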

[7] = CCTE_Mundy_HCI_Cortical_Synap_Neur_Matur_CellBodySpotCount: CCTE's Synaptogenesis and Neurite Maturation Assay in rat cortical cells for Cell Body Spot Count, Mundy Lab (AID 2284223)
Method in brief: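 Rat primary cortical cultures received AraC at DIV 5 to arrest glia, were dosed with chemical at DIV 7 with media change, and were fixed at DIV 12 (288.33 h). Synaptophysin puncta on MAP2-positive cell bodies per neuron were counted by high-content imaging versus DMSO.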

[8] = UKN4_HCS_LUHMES_cell_viability: Viability Assessment in the University of Konstanz (UKN) Leist Lab Neurite Outgrowth Assay in human LUHMES cells (UKN4) (AID 2284232)
Method in brief: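 Fluorescence intensity from high-content imaging of Hoechst H-33342/calcein-AM-stained cells served as the viability read-out. Human LUHMES precursors were differentiated 2 days, replated and treated 24 h; curves were fitted bidirectionally against DMSO.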

[9] = UKN2_HCS_IMR90_cell_viability: Viability Assessment in the University of Konstanz (UKN) Leist Lab Neural Crest Cell Migration Assay in human induced IMR90 Pluripotent Stem Cells (UKN2) (AID 2284233);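 also: viability of neural crest cells differentiated from IMR90 iPSC measured by calcein-AM fluorescence imaging; cells exposed to compound for 24 h after a 24 h migration phase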
Method in brief: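 Neural crest cells derived from IMR90 iPSC migrate into a stopper-free zone for 24 h in EGF/FGF medium, then are exposed to compound for 24 h. Viability assessed by calcein-AM and Hoechst staining with high-content imaging, fitted bidirectionally versus DMSO.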

[10] = CCTE_Mundy_HCI_Cortical_NOG_NeuronCount: CCTE's Neurite Outgrowth Assay in rat cortical cells for Neuron Count, Mundy Lab (AID 2284236; active = hit-call score of the fitted dose curve at least 0.9, where 1 is the maximum;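 also: neurons counted by imaging betaIII-tubulin and Hoechst stained cortical cells; cells exposed to compound for about 48 hours before fixation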)
Method in brief: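 Read-out: neuron number by high-content imaging of betaIII-tubulin (Alexa Fluor-488) and Hoechst-labelled rat primary cortical cells.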

[11] = CCTE_Mundy_HCI_Cortical_NOG_BPCount: CCTE's Neurite Outgrowth Assay in rat cortical cells for Branch Point Count, Mundy Lab (AID 2284237);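 also: branch points counted about two days after chemical exposure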
Method in brief: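 Measured 50.33 h after dosing, this morphology endpoint uses rat primary cortical cultures labelled for betaIII-tubulin. Branch points are quantified by high-content imaging, with DMSO as negative control and baseline.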

[12] = CCTE_Mundy_HCI_hNP1_Casp3_7: CCTE's Caspase-Glo 3/7 Assay in human neuroprogenitor cells for Apoptosis, Mundy Lab (AID 2284240)
Method in brief: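 Luminescent caspase-3/7 readout, 26.5 h post-dose, in human neural progenitor cells from WA09 embryonic stem cells. Cells grew 40–44 h at 37 °C, 5% CO2 before chemical addition. Activity analysed as signal increase over DMSO baseline.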

[13] = CCTE_Mundy_HCI_Cortical_Synap_Neur_Matur_NeuronCount: CCTE's Synaptogenesis and Neurite Maturation Assay in rat cortical cells for Neuron Count, Mundy Lab (AID 2284242; active = hit-call score of the fitted dose curve at least 0.9, where 1 is the maximum;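 also: hits reduce neuron count versus DMSO baseline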)
Method in brief: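 Neuron number was scored by automated high-content imaging of Hoechst- and MAP2-labelled rat primary cortical cells. Glial growth was arrested with AraC at DIV 5, compounds were applied from DIV 7, and cultures ended at DIV 12.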

[14] = read-out: Monokine induced gamma interferon (MIG), CXCL9 (gene 4283); test: BSK_KF3CT_MIG: BioMAP Diversity Plus: KF3CT Assay for Monokine induced gamma interferon (MIG) Biomarker Activity (AID 2284248); conditions: primary human keratinocytes with fibroblasts
Method in brief: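 Human keratinocyte plus foreskin fibroblast primary co-culture dosed with test chemical for 24 h; MIG level measured by ELISA and fitted in the positive direction against DMSO as baseline.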

[15] = read-out: Collagen I, COL1A1 (gene 1277); test: BSK_hDFCGF_CollagenI: BioMAP Diversity Plus: hDFCGF Assay for Collagen I Biomarker Activity (AID 2284250); conditions: primary human foreskin fibroblasts
Method in brief: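 Human skin primary fibroblasts dosed with test chemical, harvested at 24 h, Collagen I quantified by ELISA; parallel SRB staining (0.1% SRB after 10% TCA fixation, 560 nm) tracked cytotoxicity.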

[16] = read-out: Interferon-inducible T-cell alpha chemoattractant (ITAC), CXCL11 (gene 6373); test: BSK_hDFCGF_ITAC: BioMAP Diversity Plus: hDFCGF Assay for Interferon-inducible T-cell alpha chemoattractant (ITAC) Biomarker Activity (AID 2284251); conditions: primary human foreskin fibroblasts
Method in brief: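 Primary human foreskin fibroblasts (hDFCGF system) treated for 24 h; I-TAC quantified by ELISA. Gain-direction fitting versus DMSO; parallel SRB staining of total protein flagged overt cytotoxicity.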

[17] = read-out: Plasminogen activator inhibitor-1 (PAI1), SERPINE1 (gene 5054); test: BSK_KF3CT_PAI1: BioMAP Diversity Plus: KF3CT Assay for Plasminogen activator inhibitor-1 (PAI1) Biomarker Activity (AID 2284252); conditions: primary human keratinocytes with fibroblasts
Method in brief: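 ELISA read-out of PAI-1 taken 24 h after chemical treatment of a human skin primary co-culture of keratinocytes and foreskin fibroblasts. Increases over DMSO-treated wells defined activity.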

[18] = read-out: Interleukin-8 (IL8), CXCL8 (gene 3576); test: BSK_KF3CT_IL8: BioMAP Diversity Plus: KF3CT Assay for Interleukin-8 (IL8) Biomarker Activity (AID 2284254); conditions: primary human keratinocytes with fibroblasts
Method in brief: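 Human primary keratinocyte plus foreskin fibroblast co-culture dosed with test chemicals; IL-8 measured by ELISA 24 h after dosing. Activity fitted in the positive direction relative to DMSO negative control.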

[19] = read-out: Intercellular Adhesion Molecule 1 (ICAM1), ICAM1 (gene 3383); test: BSK_BE3C_ICAM1: BioMAP Diversity Plus: BE3C Assay for Intercellular Adhesion Molecule 1 (ICAM1) Biomarker Activity (AID 2284278); conditions: primary human bronchial epithelial cells;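 also: cell-surface ICAM-1 protein level quantified by ELISA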
Method in brief: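 Human primary bronchial epithelial cultures; compound added; 24 h incubation; cell-surface ICAM-1 measured by ELISA; signal increase fitted relative to DMSO negative control.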

[20] = read-out: Interferon-inducible T-cell alpha chemoattractant (ITAC), CXCL11 (gene 6373); test: BSK_BE3C_ITAC: BioMAP Diversity Plus: BE3C Assay for Interferon-inducible T-cell alpha chemoattractant (ITAC) Biomarker Activity (AID 2284279); conditions: primary human bronchial epithelial cells
Method in brief: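 The assay measures I-TAC levels by ELISA in human primary bronchial epithelial cell cultures 24 hours after chemical treatment. Values reflect signal increase over the DMSO baseline.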

[21] = read-out: Interleukin-8 (IL8), CXCL8 (gene 3576); test: BSK_BE3C_IL8: BioMAP Diversity Plus: BE3C Assay for Interleukin-8 (IL8) Biomarker Activity (AID 2284280); conditions: primary human bronchial epithelial cells
Method in brief: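 Primary human bronchial epithelial cells (BE3C system) exposed 24 h; IL-8 measured by ELISA and fitted in positive direction versus DMSO. Overt cytotoxicity assessed by SRB total-protein staining in parallel cultures.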

Measured: AC50

[Cd+2].[Cl-].[Cl-]
inactive: [12] | [18] | [19]
active: [1] 1.38 µM | [2] 13.1 µM | [3] 12.4 µM | [4] 1.46 µM | [5] 1.25 µM | [6] 2.71 µM | [7] 6.06 µM | [8] 8.98 µM | [9] 4.14 µM | [10] 9.84 µM | [11] 18.9 µM | [13] 0.728 µM | [14] 33.6 µM and 36.8 µM | [15] 1.42 µM and 465 nM | [16] 10 µM and 7.2 µM | [17] 34.5 µM and 29.9 µM | [18] 26.8 µM | [20] 28.9 µM and 31.5 µM | [21] 0.0538 µM
